Drawing on PubChem BioAssay AID588689 (Southern Research Specialized Biocontainment Screening …, 2011), this text covers inhibition for 92 compounds.

The campaign covered roughly 340,000 compounds. About 1,000 (0.29%) were called active. Rule as the data show it: inconclusive = inhibition above about 29% without an active follow-up result; inactive = below that. A selection follows. Results with a measured potency or affinity are listed apart.

The experiment deals with Genome polyprotein (Dengue virus type 2 (strain 16681-PDK53)) (UniProt P29991). Put plainly: Dengue-2 NS5 methyltransferase inhibitors, primary screen, biochemical, confirmation dose response (AID 588689). To be noted: Dengue-2 NS5 methyltransferase capping enzyme assay, at 25 µM, stronger effect = higher value.
Where [1] appears, read: measured here: pilot screen replicate inhibition.

On to `O=C(NCCCO)c1cc2ccccc2[nH]1`, for which the inhibition was -9.54% (inactive). The same measure, in the same setting: in the case of `O=C1Nc2ccccc2C12NCCc1c2[nH]c2ccccc12` (stereo unspecified) it was 6.48% (inactive).

`O=C(O)c1ccccc1-c1ccccc1C(=O)Nc1ccc2oc(=O)c3ccccc3c2c1`: the inhibition is 11.5% (inactive). On to `O=C(O)c1ccccc1-c1ccccc1C(=O)Nc1ccc2c(c1)[nH]c(=O)c1ccccc12`, for which the inhibition is 9.14% (inactive). Same read-out and setting: for `CCC(NS(=O)(=O)c1ccc(OC)cc1)C(=O)NCCc1ccccc1` (stereo unspecified) the value was -3.31% (inactive); for `Cc1ccc(OCC(=O)Sc2ccc(C)cc2)cc1`, -33.2% (inactive); for `CC1(C)[C@@H](O)CC[C@]2(C)[C@H]3C(=O)C=C4[C@@H]5C[C@@](C)(C(=O)O)CC[C@]5(C)CC[C@@]4(C)[C@]3(C)CC[C@@H]12`, -0.73% (inactive).

Consider `Cc1sc2ncnc(N3CCC(C(=O)Nc4sc5c(c4C(N)=O)CCC(C)C5)CC3)c2c1C` (stereo unspecified), for which the inhibition is 0% (inactive). Still for that read-out and setting: for `Cc1cccc(CCNC(=O)CCc2nnc(CCc3ccccc3)o2)n1` the value was -0.91% (inactive); for `CC(NC(=O)c1ccco1)C(=O)NC(C)c1cc(F)c(Cl)cc1Cl` (stereo unspecified), -1.62% (inactive); for `COc1ccc(CC(=O)Nc2ccc(S(=O)(=O)N3CCOCC3)cc2)cc1`, 0% (inactive). Turning to `O=C(COC(=O)c1ccc([N+](=O)[O-])o1)NCc1ccc2c(c1)OCO2`, the inhibition was 0% (inactive). On the same count and under the same terms, in the case of `O=C(O)c1cccc(-n2cccc2/C=N/O)c1` it was 0% (inactive).

For `O=C(O)c1cccc(-n2cccc2/C=C\[N+](=O)[O-])c1`, the inhibition is 0.75% (inactive). Regarding `O=C(N/C(=C\c1cccnc1)C(=O)N1CCC(O)CC1)c1ccccc1`, the inhibition is -1.67% (inactive). The same measure, in the same setting: in the case of `CC(=O)Nc1ccc(S(=O)(=O)NCCC(=O)OCC(=O)c2ccc(Br)cc2)cc1` it was -10.1% (inactive). With `Cc1ccc(C)n1N1C(=O)/C(=C\c2ccc(Cl)cc2)SC1=S`, the inhibition is 6.92% (inactive). On the same count and under the same terms, for `CC(=O)NN1C(=O)/C(=C\c2ccc(Cl)cc2)SC1=S` the value was 1.78% (inactive). On the same count and under the same terms, in the case of `COc1ccc(-c2nc(CS(=O)CC(=O)NCc3ccc(F)cc3)c(C)o2)cc1` (stereo unspecified) it was -10.5% (inactive); in that of `COc1cc(C(=O)NCCC(c2ccccc2)c2ccccc2)cc(OC)c1OC`, -9.51% (inactive); in that of `CC1=NN(c2ccc(Br)cc2)C(=O)/C1=C/c1cccs1`, 22% (inactive). Same read-out and setting: in the case of `CC1=NN(c2ccccc2)C(=O)/C1=C\c1cc(C)n(-c2ccccc2)c1C` it was -4.02% (inactive). As for `CCOc1cc(/C=C2/C(=O)N(c3ccccc3)N=C2C)ccc1OC(=O)c1cccs1`, the inhibition is 8.81% (inactive). As to `CC1=NN(c2ccccc2)C(=O)/C1=C\c1sccc1C`, the inhibition was 3.11% (inactive).

For `CC1=NN(c2ccccc2)C(=O)/C1=C/N(C)C`, the inhibition was 2.35% (inactive). Still for that read-out and setting: for `CC(=O)c1ccc(OC(=O)c2cccs2)cc1` the value was -2.4% (inactive). Same read-out and setting: in the case of `CC1=NN(c2ccccc2)C(=O)/C1=C/c1ccc[nH]1` it was -6.55% (inactive); in that of `CC1=NN(c2ccccc2)C(=O)/C1=C/C=C/c1ccccc1`, 0.72% (inactive). The same measure, in the same setting: for `COCCN(C(=O)COC(=O)C(c1ccccc1)c1ccccc1)c1c(N)n(Cc2ccccc2)c(=O)[nH]c1=O` the value was 0% (inactive); for `CCC(C(=O)OCC(=O)N(C)c1c(N)n(Cc2ccccc2)c(=O)[nH]c1=O)c1ccccc1` (stereo unspecified), -2.91% (inactive). Consider `COc1cccc(N2C(=O)Nc3ccc(Br)cc3C2(O)C(=O)NCCCOC(C)C)c1` (stereo unspecified), for which the inhibition is -4.76% (inactive).

For the compound `Cc1cc(C)c(C)c(S(=O)(=O)NCCN2CCOCC2)c1C`, the inhibition is 6.21% (inactive).

As to `COC(=O)c1ccc(CSC2=NC[C@@H]3[C@@H]4C(=O)N(C)C(=O)[C@@H]4[C@](C)(C(=O)OC)N23)cc1`, the inhibition was -0.66% (inactive). Also, the inhibition under setting [1] came to 1.52%.

Turning to `CCOc1ccc(C(=O)NCC(=O)NCCCSc2ccccc2)cc1OCC`, the inhibition is -5.91% (inactive). For the compound `CCOC(=O)N1CCN(CC(=O)c2ccc(O)c(C)c2O)CC1`, the inhibition was 0.45% (inactive). As for `CC1=NN(c2ccccc2)C(=O)/C1=C\c1ccc(Br)s1`, the inhibition was -0.88% (inactive). On the same count and under the same terms, in the case of `CC1=NN(c2ccccc2)C(=O)/C1=C\c1cn(-c2ccccc2)nc1C` it was 3.59% (inactive); in that of `COc1ccc(/C=C2/C(=O)N(c3ccccc3)N=C2C)cc1Br`, 18.3% (inactive); in that of `CC1=NN(c2ccccc2)C(=O)/C1=C\c1cc(C)n(C)c1C`, 0% (inactive). On the same count and under the same terms, for `COc1ccccc1/C=C1/C(=O)N(c2ccc([N+](=O)[O-])cc2)N=C1C` the value was 3.11% (inactive). For the compound `CC1=NN(c2ccccc2)C(=O)/C1=C\N(O)c1ccccc1`, the inhibition was 1.98% (inactive). Further, the inhibition under setting [1] is -1.18%. As to `OCCC1CN(Cc2cc3c(cc2Cl)OCO3)CCN1Cc1ccccc1` (stereo unspecified), the inhibition was 1.46% (inactive). Same read-out and setting: for `CCN(CC)S(=O)(=O)c1cc(NC(=O)CSc2nnc(N)s2)ccc1C` the value was 0.37% (inactive).

Turning to `COc1ccc(C(=O)NC(=S)Nc2cccnc2)cc1[N+](=O)[O-]`, the inhibition was 6.37% (inactive). On the same count and under the same terms, in the case of `CC(C)C(=O)NNS(=O)(=O)c1ccccc1[N+](=O)[O-]` it was -1.48% (inactive); in that of `Cc1nn(-c2ccc(F)cc2)c(Cl)c1C(=O)N(C)CC(=O)Nc1cccc(F)c1`, -5.05% (inactive). Same read-out and setting: for `CCCC(=O)N(c1ccc(C(=O)O)cc1)c1nc(-c2ccccc2)c(C)s1` the value was -13.9% (inactive); for `Cc1c(Br)c(=O)oc2c(Br)c(O)ccc12`, -1.45% (inactive).

As for `Cc1c(Br)c(=O)oc2c(Br)c(O)c(O)cc12`, the inhibition is 6.73% (inactive). On the same count and under the same terms, for `CCOC(=O)C(=O)NNc1ccccc1OC` the value was -3.11% (inactive); for `Cc1ccc(Cc2c(-c3ccc(Cl)cc3)nc3ccc(Cl)cn23)cc1`, 7.95% (inactive); for `C#CCOc1ccc(Cl)cc1/C=C1/C(=O)ON=C1C`, 10.6% (inactive). As for `COc1ccc(/C=C2/C(=O)ON=C2C)cc1Br`, the inhibition is 17.8% (inactive). Same read-out and setting: in the case of `COc1ccc(/C=C2/C(=O)ON=C2C)cc1Cl` it was 5.23% (inactive); in that of `C#CCOc1c(Cl)cc(/C=C2/C(=O)ON=C2C)cc1OC`, 19.6% (inactive). With `CCOc1cc(/C=C2/C(=O)ON=C2C)cc(Br)c1O`, the inhibition is -74.3% (inactive). Still for that read-out and setting: in the case of `S=C(NCCc1c[nH]c2ccccc12)NC1CC1` it was 2.32% (inactive). The same measure, in the same setting: in the case of `N#C/C(=C\c1ccc([N+](=O)[O-])cc1)C(=O)Nc1ccccc1O` it was 8.94% (inactive). Consider `Brc1ccc(-c2nnc3n2CCCCC3)cc1`, for which the inhibition is -4.77% (inactive). On the same count and under the same terms, in the case of `Cc1ccccc1CSCCNC(=O)COc1ccc(Cl)cc1` it was -3.24% (inactive); in that of `Cc1occc1C(=O)NNC(=O)c1ccccc1[N+](=O)[O-]`, 1.62% (inactive); in that of `CCC(=O)N1CCc2cc(Br)cc(S(=O)(=O)NCc3ccco3)c21`, 0% (inactive). On the same count and under the same terms, in the case of `O=C1OC(c2ccc(Cl)cc2)/C(=C(/O)c2ccccc2)C1=O` (stereo unspecified) it was 28.1% (inactive). Still for that read-out and setting: for `O=C(O)c1ccccc1C(=O)c1ccc(Cl)cc1` the value was 1.15% (inactive); for `CC(=O)C1=C(O)C(=O)OC1c1ccc(Cl)cc1` (stereo unspecified), -3.11% (inactive). Turning to `CC(=O)C1=C(O)C(=O)OC1c1ccc(C)cc1` (stereo unspecified), the inhibition is -9.38% (inactive). Same read-out and setting: in the case of `CC(=O)Nc1ccc(S(=O)(=O)N2CCC(N3CCCCCC3)CC2)cc1` it was -3.4% (inactive); in that of `CCOc1ccc(NC(=O)C2=NN(c3ccccc3)C(=O)CC2)cc1S(=O)(=O)N1CCCCC1`, -4.38% (inactive).

For `COc1cccc(N2CC(O)Cn3c2nc2c3c(=O)[nH]c(=O)n2C)c1` (stereo unspecified), the inhibition was -3.08% (inactive).

As for `COc1ccc(NC(=O)c2ccc(S(=O)(=O)N3CC(C)OC(C)C3)cc2)cc1` (stereo unspecified), the inhibition was 3.36% (inactive). Same read-out and setting: for `CN(CC(=O)Nc1ccc(S(=O)(=O)N(C)C)cc1)Cc1ccc(C(F)(F)F)cc1` the value was 2.22% (inactive). On the same count and under the same terms, in the case of `Nc1ccc(N=Nc2ccccc2)cc1[N+](=O)[O-]` it was -3.11% (inactive); in that of `Nc1ccc(-c2ccc(N)c([N+](=O)[O-])c2)cc1[N+](=O)[O-]`, -9.54% (inactive). In the case of `O=[N+]([O-])c1cccc(C=Nc2cccc3ccccc23)c1O`, the inhibition is 14.3% (inactive). Still for that read-out and setting: for `O=[N+]([O-])c1ccccc1N=Nc1ccc(O)cc1` the value was 0% (inactive). With `COc1cc(CN(C)Cc2cccc3ccccc23)cc([N+](=O)[O-])c1O`, the inhibition was 11.1% (inactive). Moreover, under setting [1], the inhibition worked out at 0.595%. Turning to `O=C(c1cc(O)c(O)c([N+](=O)[O-])c1)c1ccccc1F`, the inhibition is -7.33% (inactive). Consider `Cc1cc(Nc2ccccc2C(=O)O)n2ncnc2n1`, for which the inhibition is 6.29% (inactive). The same measure, in the same setting: in the case of `Cn1c(N)c(S(=O)(=O)N2CCN(c3ccccc3F)CC2)c(=O)n(C)c1=O` it was -7.15% (inactive).

Take `CC(C)CC(=O)Nc1ccc(C(=O)COC(=O)C2CCC2)cc1`: the inhibition was -0.65% (inactive). The same measure, in the same setting: for `O=C1C2C3C=CC(C4CC34)C2C(=O)N1Cc1ccco1` (stereo unspecified) the value was -2.18% (inactive); for `CSCCC(NS(=O)(=O)c1ccc(F)cc1)C(=O)NCc1ccc(S(N)(=O)=O)cc1` (stereo unspecified), 3.04% (inactive). Still for that read-out and setting: for `C=CCn1c(SCC(=O)NC2CCCC2)nnc1-c1ccncc1` the value was -3.89% (inactive). In the case of `Cc1ccc(S(=O)(=O)Nc2ccc3cc([N+](=O)[O-])ccc3c2[N+](=O)[O-])cc1`, the inhibition is -2.33% (inactive).

Turning to `Cc1ccc(NC2=C/C(=N/S(=O)(=O)c3cccs3)c3ccccc3C2=O)cc1`, the inhibition was 1.1% (inactive).

Take `Cc1ccc(S(=O)(=O)Nc2ccc3ncccc3c2[N+](=O)[O-])cc1`: the inhibition was -1.93% (inactive).

In the case of `Cc1cc(C)c(S(=O)(=O)/N=C2\C=C(NS(=O)(=O)c3ccccc3)C(=O)c3ccccc32)c(C)c1`, the inhibition was 25.3% (inactive). For the compound `Cc1ccccc1NC1=C/C(=N\S(=O)(=O)c2cccs2)c2ccccc2C1=O`, the inhibition is 63.2% (inactive).

As for `CCc1ccc(S(=O)(=O)/N=C2\C=C(Nc3ccc(O)cc3)C(=O)c3ccccc32)cc1`, the inhibition was 8.96% (inactive). For the compound `CCc1ccc(S(=O)(=O)Nc2ccccn2)cc1`, the inhibition was -5.27% (inactive). For the same compound, under setting [1], the inhibition was -6.09%. Turning to `Cc1ccc(Nc2nnc(SC(C)C(=O)NCC3CCCO3)s2)cc1C` (stereo unspecified), the inhibition is 4.44% (inactive). As for `CCc1ccc(N(C(=O)C(F)(F)F)C(C(=O)NC2CCCCC2)c2ccncc2)cc1` (stereo unspecified), the inhibition is 0.69% (inactive).

In general, inhibition refers to the relative decrease from the control value, in per cent.
